{
  "source": "PubChem BioAssay AID618",
  "about": "(Sanford-Burnham Center for Chemical Genomics, 2007)",
  "note": "The campaign covered roughly 87,000 compounds. About 540 (0.62%) were called active. A call without a number means that no potency is given here. How the calls were made is not given here. Only a selection was taken, and actives are over-represented in it overall. Potency and affinity values are given separately.",
  "data": [
    {"assay": "inhibitors of MT1-MMP promoter transcription, cell-based, luciferase reporter, luminescence (AID 618);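 further: actives suppress MT1-MMP promoter-driven transcription so potencies describe inhibitors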", "conditions": "MT1-MMP promoter luciferase reporter cells", "values": [
      {"smiles": "COc1ccccc1/C=N/NC(=O)C1=NNC(c2ccccc2)(c2ccccc2)C1", "outcome": "inactive"},
      {"smiles": "O=C(NCc1ccc2c(c1)OCO2)c1ccccn1", "outcome": "inactive"},
      {"smiles": "CC1=CC(C)(C)N(C(=O)c2ccccc2)c2ccc(C)cc21", "outcome": "inactive"},
      {"smiles": "O=C1CC(c2ccccc2)n2nc(NC(=O)c3cccs3)nc2N1", "note": "(stereo not drawn)", "outcome": "inactive"},
      {"smiles": "Nc1cc(N)cc(-c2nc3ccccc3o2)c1", "outcome": "inactive"},
      {"smiles": "CCc1ccc2oc(-c3cc(N)ccc3O)nc2c1", "outcome": "active"},
      {"smiles": "Cc1cccc(NC(=O)COC(=O)CNC(=O)C2CCCCC2)c1", "outcome": "inactive"},
      {"smiles": "CCC(=O)Nc1ccc2oc(-c3ccccc3Br)nc2c1", "outcome": "inactive"},
      {"smiles": "CCOC(=O)CNC(=O)c1cc(-c2ccc3c(c2)OCCO3)oc1C", "outcome": "inactive"},
      {"smiles": "Cc1ccc(C)c(NC(=O)CSc2nnc(-c3ccccc3)o2)c1", "outcome": "inactive"},
      {"smiles": "O=C(NCCCN=C1NS(=O)(=O)c2ccccc21)c1ccco1", "outcome": "inactive"},
      {"smiles": "COc1ccc(C(=O)N2CCN(C(=O)c3cc(OC)c(OC)c(OC)c3)CC2)cc1", "outcome": "inactive"},
      {"smiles": "CC1=CC(C)(C)Nc2ccc(OC(=O)CN3C(=O)C4CCCCC4C3=O)cc21", "note": "(stereo not drawn)", "outcome": "inactive"},
      {"smiles": "Cc1cc(Nc2ccccc2N2CCOCC2)n2ncnc2n1", "outcome": "inactive"},
      {"smiles": "O=C(Nc1cccc(O)c1)c1ccccc1", "outcome": "inactive"},
      {"smiles": "NCc1ccc(-c2nc3ccccc3o2)cc1", "outcome": "inactive"},
      {"smiles": "C=COCCn1c(=N)n(CCC)c2ccccc21", "outcome": "inactive"},
      {"smiles": "CCc1ccc(-c2ccc(C(=O)O)cc2)nc1", "outcome": "inactive"},
      {"smiles": "Cc1ccn(Cc2n[nH]c(=S)n2Cc2ccccc2)n1", "outcome": "inactive"},
      {"smiles": "COc1cc(C2C(C#N)=C(N)Oc3cc(C)oc(=O)c32)cc2c1OCO2", "note": "(stereo not drawn)", "outcome": "inactive"},
      {"smiles": "O=C(Nc1ccncc1)c1ccc2c(c1)OCCO2", "outcome": "inactive"},
      {"smiles": "COc1ccc(OC)c2sc(NC(=O)c3ccc(Br)s3)nc12", "outcome": "inactive"},
      {"smiles": "CC(C)Cc1nnc(NC(=O)CCN2C(=O)c3ccccc3C2=O)s1", "outcome": "inactive"},
      {"smiles": "CCCCOc1ccccc1C1CC(=O)NC2=C1C(=O)CCC2", "note": "(stereo not drawn)", "outcome": "active"},
      {"smiles": "COc1ccc(CCn2c(-n3nc(C)cc3C)nc3c2c(=O)[nH]c(=O)n3C)cc1", "outcome": "active"},
      {"smiles": "O=S(=O)(NCCSc1nc2ccccc2o1)c1ccccc1", "outcome": "inactive"},
      {"smiles": "COc1cccc2cc(C(C)=O)c(=O)oc12", "outcome": "inactive"},
      {"smiles": "COc1cccc2c1C(=O)c1c(O)c3c(c(O)c1C2=O)C[C@@](O)(C(C)=O)C[C@@H]3O[C@H]1C[C@H](N)[C@H](O)[C@H](C)O1", "outcome": "active"},
      {"smiles": "COc1cccc(-c2ccc(C#N)c(OC(=O)c3ccc(Cl)cc3)n2)c1", "outcome": "inactive"},
      {"smiles": "CCOC(CNC(=O)c1cccn2c(=O)c3cc(Cl)ccc3nc12)OCC", "outcome": "inactive"},
      {"smiles": "COc1ccc(NS(=O)(=O)c2ccc(N)c(C(=O)O)c2)cc1", "outcome": "inactive"},
      {"smiles": "COc1ccc(-n2c(Cc3cccn3C)nnc2SCC(=O)Nc2cccc(NC(C)=O)c2)cc1", "outcome": "inactive"},
      {"smiles": "CC(C)(C)C1CCc2c(sc(NC(=O)CSc3ncn[nH]3)c2C#N)C1", "note": "(stereo not drawn)", "outcome": "inactive"},
      {"smiles": "CC(C)c1nnc(NC(=O)c2sc3ccccc3c2Cl)s1", "outcome": "inactive"},
      {"smiles": "CCc1cccc(CC)c1NC(=O)CN1CC(C)SC1=NC1CCCCC1", "note": "(stereo not drawn)", "outcome": "inactive"},
      {"smiles": "CCCCOc1ccc(CN2CCC(O)CC2)cc1", "outcome": "inactive"},
      {"smiles": "CCSC1=C(C#N)C(c2ccccc2C)CC(=O)N1", "note": "(stereo not drawn)", "outcome": "inactive"},
      {"smiles": "Cc1ccc(OCC(=O)Nc2cccc(O)c2)cc1C", "outcome": "inactive"},
      {"smiles": "CCCCOC(=O)Nc1ccc(C(N)=O)cc1", "outcome": "inactive"},
      {"smiles": "COC(=O)CSc1nc2ccc(C)cc2[nH]1", "outcome": "inactive"},
      {"smiles": "Nc1cccc2cnccc12", "outcome": "inactive"},
      {"smiles": "CCOP(=O)(c1ccccc1Cl)C1(O)CCCCC1", "note": "(stereo not drawn)", "outcome": "inactive"},
      {"smiles": "CCCCN1Cc2cc(C(=O)c3cc(F)ccc3O)cnc2NC1=O", "outcome": "inactive"},
      {"smiles": "COc1ccc(NC(=O)c2cccs2)cc1", "outcome": "inactive"},
      {"smiles": "CN(C)c1ccc(N/C=C/C(=O)c2ccccc2)cc1", "outcome": "active"},
      {"smiles": "COC(=O)c1ccccc1NC(=O)Cn1c(=O)oc2ccc(Cl)cc21", "outcome": "inactive"},
      {"smiles": "C/C(=N\\NC(=O)C1COc2ccccc2O1)c1cccs1", "note": "(stereo not drawn)", "outcome": "inactive"},
      {"smiles": "Cc1nc2cc(C(=O)O)ccc2n1C1CCCCC1", "outcome": "inactive"},
      {"smiles": "Cc1ncsc1C(=O)Nc1nc2c(s1)CC(C)CC2", "note": "(stereo not drawn)", "outcome": "inactive"},
      {"smiles": "COCC(C)n1c(C)cc(C(=O)COC(=O)c2n[nH]c3ccccc23)c1C", "note": "(stereo not drawn)", "outcome": "inactive"},
      {"smiles": "COC(=O)c1ccc(OC(=O)c2ccc(OCc3c(C)noc3C)c(OC)c2)cc1", "outcome": "inactive"},
      {"smiles": "OC(COc1ccccc1)CSc1ncn[nH]1", "note": "(stereo not drawn)", "outcome": "inactive"},
      {"smiles": "COc1cc(OC)cc(-c2nc3ccccc3s2)c1", "outcome": "inactive"},
      {"smiles": "N#C/C(=C/c1ccc(N2CCOCC2)o1)c1nc2ccccc2[nH]1", "outcome": "inactive"},
      {"smiles": "Cc1ccc(S(=O)(=O)N2C(=S)SCC2(C)C)cc1", "outcome": "inactive"},
      {"smiles": "CN(C)c1ccc(/C=N/n2ncc3ccccc32)cc1", "outcome": "active"},
      {"smiles": "CN=c1scc(C)n1/N=C/c1ccc(O)cc1O", "outcome": "active"},
      {"smiles": "CCN(CC)CCCNC(=O)c1sc2nc(-c3ccc(F)cc3)cn2c1C", "outcome": "inactive"},
      {"smiles": "Cc1ccc(-c2nc(-c3ccccn3)no2)cc1Cl", "outcome": "active"},
      {"smiles": "COc1cccc(-c2cn3nc4c(nc3n2)CCCC4)c1", "outcome": "active"},
      {"smiles": "CC(=O)Nc1ccc(C(=O)CSc2nnnn2C(C)C)cc1", "outcome": "inactive"},
      {"smiles": "CCOC(=O)c1ccc2nc(NC(=O)c3cccs3)sc2c1", "outcome": "inactive"},
      {"smiles": "CCn1c(SCC(=O)NCC(=O)Nc2ccc(F)cc2)nnc1-c1cccs1", "outcome": "inactive"},
      {"smiles": "c1ccc2nc(-c3nc4ccccc4o3)ccc2c1", "outcome": "active"},
      {"smiles": "Cc1ccc2nc3sc(C(=O)N4CCOCC4)c(N)c3cc2c1", "outcome": "active"},
      {"smiles": "O=C(Nc1ccncc1)C1COc2ccccc2O1", "note": "(stereo not drawn)", "outcome": "inactive"},
      {"smiles": "Cc1cc2nc(-c3cccc(NC(=O)c4ccc(Br)o4)c3C)oc2cc1C", "outcome": "inactive"},
      {"smiles": "CCC/C(O)=C1\\C(=O)CC(C)(C)CC1=Nc1ccccc1OC", "outcome": "inactive"},
      {"smiles": "CCOc1ccc(S(=O)(=O)NCCC2=CCCCC2)c2ccccc12", "outcome": "inactive"},
      {"smiles": "CN(C1=NC(=O)C(CC(=O)Nc2ccc(Br)cc2)S1)c1ccc(O)cc1", "note": "(stereo not drawn)", "outcome": "inactive"},
      {"smiles": "O=C(NCc1cccnc1)C1CCN(S(=O)(=O)N2CCC3(CC2)OCCO3)CC1", "outcome": "inactive"},
      {"smiles": "COc1ccc(-n2nnnc2S(=O)(=O)CC(=O)N2CCCCC2)cc1", "outcome": "active"},
      {"smiles": "CCOC(=O)CSC1=C(C#N)C(c2ccc(Cl)cc2)CC(=O)N1", "note": "(stereo not drawn)", "outcome": "inactive"}
    ]}
  ]
}
